TIM10 inh: growth inhibitors of TIM10 yeast strain | S. cerevisiae TIM10 strain growth, BacTiter-Glo luminescence, 24 h | inhibition, % at 10 µM | actives 1.4% (n = 330,000) | AID 463195;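 active = inhibition of 40% or more at the single tested concentration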;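 also: wild-type TIM10 isogenic control strain grown at permissive 25 °C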
PfHsp90 yeast 2: reduces growth (ATP signal) of yeast expressing P. falciparum Hsp90; actives 0.32% (n = 310,000); inhibition, % at 9.4 µM; AID 504621; S. cerevisiae expressing PfHsp90, BacTiter-Glo ATP, 48 h; yeast lacking PDR1 and PDR3 efflux regulators;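 active = every replicate shows inhibition above about 80%, whatever the replicate mean, limit read from the data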;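 also: 0% = DMSO neutral controls and 100% = 20 µM radicicol positive controls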
tim10-1 inh: growth inhibitors of tim10-1 mutant yeast | S. cerevisiae tim10-1 ts strain growth, BacTiter-Glo, 24 h | inhibition, % at 20 µM | actives 2.2% (n = 330,000) | AID 463190;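 active = inhibition of at least 40%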;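 also: mutant grown at 25 °C; 0% = DMSO wells with yeast and 100% = wells holding no yeast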
tim23-1 inh: inhibits growth of tim23-1 mutant yeast; AID 463212; inhibition, % at 20 µM; S. cerevisiae tim23-1 growth, BacTiter-Glo luminescence, 24 h; actives 1.3% (n = 330,000);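 active = growth inhibition of the mutant yeast at or above 50%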;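 also: temperature-sensitive mutant grown at 25 °C; plate controls were DMSO-treated mutant yeast for no effect and medium wells lacking yeast for full effect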
NALP3 yeast inh: NALP3 inhibition in yeast; inhibition, % at 10 µM; Yeast reconstituted NLRP3/ASC/caspase-1, beta-gal luminescence, 24 h; actives 0.39% (n = 330,000);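 active = inhibition of 50% or more; inactive = inhibition below 50%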;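 also: plate controls were induced DMSO wells for no effect and uninduced yeast grown without galactose for full effect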
SKKanGAS inh: blocks kanamycin growth of S. pyogenes SKKanGAS strain. BacTiter-Glo, 6 h. inhibition, % at 7.5 µM. actives 1.3% (n = 300,000). AID 1662;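 active = mean replicate score, as percent of positive control median, at least 50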;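 also: strain carries kanamycin resistance gene driven by streptokinase promoter and grows in 40 µg/ml kanamycin; loss of luminescence reflects streptokinase promoter inhibition or plain growth inhibition; 0% = median of DMSO wells and 100% = positive control at its reference dose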
The depositor's hits bear a star; x = not tested or not shown. The list is not random: actives were taken first. Their share in the collection is about 4.6%.

SMILES | TIM10 inh | PfHsp90 yeast 2 | tim10-1 inh | tim23-1 inh | NALP3 yeast inh | SKKanGAS inh
COc1cc(OC)cc(C(=O)Nc2nc3ccccc3[nH]2)c1 | -4 | 25 | -8 | -1 | 19 | 59*
Cc1ccc(O)c(C(=O)CC(=O)c2ccccc2Cl)c1 | 14 | -50 | 23 | 38 | 25 | 81*
CC(/C=C1\SC(=S)N(CCC(=O)Nc2cccc(C(=O)O)c2)C1=O)=C\c1ccccc1 | 11 | 8 | 6 | 25 | 9 | 112*
CC1=NN(c2nc(-c3ccccc3)cs2)C(=O)C1 | 25 | -27 | 26 | -39 | 6 | 66*
O=C(CN1CCC(C(=O)c2ccc3c(c2)OCCO3)CC1)Nc1ccccc1F | -5 | 24 | 26 | 26 | 5 | -2
Cc1[nH]n2c(=O)cc(C(C)(C)C)nc2c1-c1ccccc1 | 5 | 12 | 29 | -3 | -3 | 89*
Cc1ccc(SC/C(O)=C(\C#N)c2nc3ccccc3s2)cc1 | 8 | -3 | -11 | 0 | 17 | 77*
CC1CCC(NC(=O)C(NC(=O)c2ccccc2)C(C)C)CC1 (centres undefined) | 6 | -3 | 19 | -4 | 26 | -1
CC[C@H](C)[C@H](NC(=O)OCc1ccccc1)C(=O)OCC(=O)Nc1ccc(N2CCOCC2)cc1 | 5 | -20 | 7 | 13 | 17 | -9
Nc1[nH]n2c(=O)c3c(nc2c1N=Nc1ccc(Cl)cc1)CCCC3 | 6 | -31 | 17 | 20 | 36 | 83*
CCOC(=O)c1sc2ncnc(N3CCN(C)CC3)c2c1C | -4 | 10 | 13 | -4 | 16 | 10
Nc1nonc1-c1nc2ccccc2n1CC(=O)N/N=C\c1ccc(-c2ccc(Cl)cc2)o1 | -21 | -7 | 20 | -9 | -4 | 99*
Cc1onc(-c2ccccc2)c1C(=O)N/N=C/c1c(F)cccc1Cl | 4 | -16 | 22 | 26 | 12 | -2
COc1cccc2sc3ccc(C#Cc4ccc(N)cc4)cc3c(=O)c12 | 26 | -23 | 35 | 26 | -27 | 76*
O=C(CCCN1C(=O)c2ccccc2C1=O)Nc1ccc(S(=O)(=O)N2CCOCC2)cc1 | 8 | x | 14 | 12 | -10 | -4
Cc1ccccc1/C=N/Nc1nc2ccccc2[nH]1 | 17 | -5 | 31 | 36 | 19 | 68*
COc1cc2c(cc1OC)CN(CC(=O)Nc1ccc(Cl)c(S(=O)(=O)N(C)C)c1)CC2 | 8 | x | 8 | 12 | 2 | 3
CC1=NN(c2ccccc2)C(=O)/C1=C\C=C1\N(C)c2ccccc2C1(C)C | -18 | 17 | -9 | -2 | 37 | -1
CC1=CN2C(=N)/C(=C/c3ccc([N+](=O)[O-])o3)C(=O)N=C2S1 | x | 97* | x | x | x | 15
Cc1ccccc1N/C(=N/S(=O)(=O)c1cc(F)ccc1F)c1ccccc1 | 11 | 4 | 27 | 19 | 7 | -8
Cc1nnc(SCC2=C(C(=O)O)N3C(=O)C(NC(=O)Cn4cnnn4)C3SC2)s1 (centres undefined) | 5 | -26 | -5 | -11 | 22 | 106*
Cc1ccc(CSc2nnc(-c3cccs3)n2C)cc1 | 25 | -18 | 23 | 43 | 25 | 2
CC(=O)Oc1c(C)c(=O)n(C)c2ccccc12 | -10 | -18 | 3 | 14 | -18 | -12
C=CCn1c(SCCCC)nc(O)cc1=O | 2 | 22 | 3 | -8 | 9 | 15
O=C(COC(=O)c1c[nH]c2ccccc12)Nc1ccc([N+](=O)[O-])cc1 | 9 | 8 | -4 | 14 | 14 | x
SMILES | TIM10 inh | PfHsp90 yeast 2 | tim10-1 inh | tim23-1 inh | NALP3 yeast inh | SKKanGAS inh
S=c1[nH]nc(-c2cccs2)n1/N=C/c1cn(-c2ccccc2)nc1-c1ccccc1 | 17 | -74 | 23 | 29 | 16 | 75*
N#C/C(=C(/O)COc1ccc(Cl)cc1)c1nc2ccccc2s1 | 17 | 18 | -12 | -9 | 5 | 90*
Cc1ccc(NC(=O)c2cccc(OC(F)F)c2)c(OC(F)F)c1 | 16 | 0 | 32 | 30 | 30 | -13
Cn1c(SCC(=O)c2ccccc2)nnc1-c1cccs1 | 16 | 2 | 22 | 25 | 10 | 4
CCc1ccc(S(=O)(=O)/N=C2\C=C(Nc3ccc(C(=O)O)cc3)C(=O)c3ccccc32)cc1 | 6 | -21 | 30 | 45 | 30 | 96*
COc1ccc2c(C)nc(Nc3nc(-c4ccccc4)cc(=O)[nH]3)nc2c1 | -28 | 17 | 36 | 17 | 36 | 74*
CC(C)CNC(=O)CC(=O)N/N=C/c1ccc(F)cc1 | 2 | 20 | 4 | -10 | -18 | 6
Oc1ccc(F)cc1-c1cc(-c2ccc3c(c2)OCCO3)n[nH]1 | 17 | 17 | 3 | -6 | 24 | 56*
CNc1nc(Cl)nc(NC(C)(C)C)n1 | 1 | -25 | -1 | -5 | -6 | -10
Cc1oc(C(C)(C)C)cc1C(=O)N1CCN(C(c2ccccc2)c2ccccc2)CC1 | 4 | -37 | 18 | 28 | 8 | 63*
CC1CC=CCC1(CO)CO (centres undefined) | x | 1 | x | x | x | x
NS(=O)(=O)c1ccc(N2N=C(c3ccccc3)CC2c2ccc(F)cc2)cc1 (centres undefined) | 8 | -2 | 26 | 18 | 8 | 64*
O=C(NNc1ccccc1Br)C(O)(c1cccc(C(F)(F)F)c1)c1cccc(C(F)(F)F)c1 | -6 | 27 | 27 | 9 | 7 | 101*
CC(=O)Nc1ccc(S(=O)(=O)N(C)CC(=O)OCC(=O)N(C)c2ccccc2)cc1 | -2 | -18 | 17 | -5 | 12 | -2
O=c1[nH]cnc2cc(-c3ccccc3)sc12 | 7 | -30 | 14 | -5 | 19 | 16
CCC/C=C(\CCC)C(NS(=O)(=O)c1ccc(C(F)(F)F)cc1)c1ccccc1 (centres undefined) | x | x | x | x | x | 71*
O=C(NCc1ccccn1)C(=O)Nc1nc(C23CC4CC(CC(C4)C2)C3)cs1 | 10 | 2 | 16 | 39 | 11 | 75*
NC(=O)c1ccc(N=Cc2ccc([N+](=O)[O-])s2)cc1 | x | 104* | x | x | x | x
Cc1ccc(NC(=S)Nc2ccc(C(C)C)cc2)cc1S(=O)(=O)N1CCCCCC1 | 33 | -20 | 35 | 32 | 20 | 56*
O=C(O)CCCCCN1C(=O)/C(=C\c2cn(-c3ccccc3)nc2-c2cccs2)SC1=S | 22 | -12 | 15 | 34 | 18 | 91*
Cc1ccc(CNC(=O)C2CCCN(c3nc4ccccc4o3)C2)cc1 (centres undefined) | -9 | 12 | 1 | -7 | 21 | -3
O=C(CN1CCN(c2ccccn2)CC1)Nc1ccc(F)c(F)c1 | -8 | 0 | -8 | 7 | 7 | 2
Clc1ccc2[nH]c3c(N4CCC5(CC4)OCCO5)ncnc3c2c1 | 3 | x | 21 | 22 | 20 | 9

High-throughput results (PubChem BioAssay)
